Reference: PubChem BioAssay
Calls of active or inactive are those of the source. Unless noted, how the calls were made is not given here.

Experiments:
[1] = test system: Wnt5a (protein binding on small-molecule microarray); experiment: small molecules binding Wnt5a protein – biophysical, small-molecule microarray, 635/667 nm fluorescence, primary screen (AID 1142); conditions: 635 nm fluorescence, higher = more signal;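 further: fluorescence read at 667 nm with signal to noise per printed feature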
[2] = ATP-based viability of Huh7 replicon cells – cell-based, CellTiter-Glo luminescence, basal, 48 h, cytotoxicity control for HCV replication inhibitor project, primary screen (AID 1143); conditions: higher = more signal, called active from +8 up or from −8 down;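 further: Huh7 hepatoma cells carrying a hepatitis C replication reporter with no stimulus; test concentration not given here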
[3] = Pseudomonas biofilm growth suppression – PAO1 strain, BacTiter-Glo luminescence, LB-PBS, primary screen (AID 1144); conditions: P. aeruginosa PAO1 biofilm, 12 h, higher = more signal
[4] = basal CRE-LacZ reporter activity in PC12 – cell-based, unstimulated, primary screen (AID 1145); conditions: no forskolin, luminescence, 4.5 h, higher = more signal, called active from +8 up or from −8 down
[5] = forskolin-driven CRE-LacZ activity in PC12 – cell-based, CRE-LacZ reporter, forskolin-stimulated, primary screen (AID 1146); conditions: luminescence, 4.5 h, higher = more signal, called active from +8 up or from −8 down;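 further: PC12 cells with 6xCRE LacZ reporter stimulated by forskolin 10 µM; beta-galactosidase reporter signal reflecting CREB driven transcription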
[6] = target: Streptavidin (Streptomyces avidinii) (UniProt P22629); experiment: compounds binding control protein streptavidin – biophysical, small-molecule microarray, 635/667 nm fluorescence, artefact control for SMM compound annotation, primary screen (AID 1147); conditions: higher = more signal;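 further: signal reflects streptavidin binding to arrayed compounds as a control protein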
Chain of Streptavidin (Streptomyces avidinii) (P22629 whole entry, looked up): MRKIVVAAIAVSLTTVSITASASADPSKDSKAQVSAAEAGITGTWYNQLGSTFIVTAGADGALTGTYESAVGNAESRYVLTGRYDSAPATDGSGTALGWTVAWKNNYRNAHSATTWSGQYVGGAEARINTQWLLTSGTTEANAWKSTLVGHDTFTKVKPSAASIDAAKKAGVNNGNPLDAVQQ

[7] = probe aInhba binding on compound microarray – biochemical, small-molecule microarray, 635/667 nm fluorescence, primary screen (AID 1148); conditions: higher = more signal;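 further: score merges 667nm spot fluorescence with signal-to-noise for antibody binding to printed compounds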
Torsin-1A (Homo sapiens) [8] = target: Torsin-1A (Homo sapiens) (UniProt O14656); experiment: TOR1A wild-type binding on microarray – cell lysate, small-molecule microarray, lysate, 635/667 nm, primary screen (AID 1149); conditions: COS7 hTOR1A-WT lysate, 635 nm fluorescence, higher = more signal
Chain of Torsin-1A (Homo sapiens) (O14656 whole entry, looked up): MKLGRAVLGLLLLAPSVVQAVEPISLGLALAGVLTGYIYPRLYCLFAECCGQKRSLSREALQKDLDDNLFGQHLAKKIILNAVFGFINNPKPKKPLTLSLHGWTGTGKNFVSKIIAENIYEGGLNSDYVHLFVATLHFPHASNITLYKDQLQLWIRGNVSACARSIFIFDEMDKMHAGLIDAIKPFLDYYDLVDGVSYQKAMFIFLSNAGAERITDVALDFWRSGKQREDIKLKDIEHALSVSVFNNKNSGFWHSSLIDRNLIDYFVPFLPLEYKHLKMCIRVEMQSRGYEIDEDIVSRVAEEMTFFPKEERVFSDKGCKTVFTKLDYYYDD

Torsin-1A (Homo sapiens) [9] = target: Torsin-1A (Homo sapiens) (UniProt O14656); experiment: torsin A mutant lysate binding on microarrays – cell lysate, small-molecule microarray, COS7 lysate, 635/667 nm fluorescence, primary screen (AID 1150); conditions: COS7 hTOR1A mutant lysate, 635 nm fluorescence, higher = more signal;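 further: score pools 667 nm emission and signal to noise measuring lysate protein binding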
[10] = test system: Sonic hedgehog protein (Shh); experiment: Sonic hedgehog microarray binding compounds – biochemical, small-molecule microarray, 635/667 nm fluorescence, primary screen (AID 1151); conditions: 635 nm fluorescence, higher = more signal;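 further: Shh protein binding to compounds spotted on small-molecule microarray slides; score combines spot fluorescence intensity with signal-to-noise across triplicate slides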
[11] = optical density shifts of acrAB sulA E. coli – strain DRC41, OD650, 48 h, E. coli filamentation inducer project, primary screen (AID 1152); conditions: higher = more signal, called active from +8 up or from −8 down;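 further: E. coli MC1000 strain DRC41 lacking acrAB efflux pump and sulA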
[12] = probe aLefty1 binding on compound microarray – biochemical, small-molecule microarray, 635/667 nm fluorescence, primary screen (AID 1153); conditions: higher = more signal;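 further: score merges spot fluorescence with signal-to-noise ratio from the scanned slide images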
[13] = plasmodial surface anion channel blockers, osmotic lysis – cell-based, P. falciparum Indochina, OD700, 1 h, primary screen (AID 1154); conditions: P. falciparum Indochina infected RBC osmotic lysis, higher = more signal, called active from +8 up or from −8 down
[14] = plasmodial surface anion channel blockers, osmotic lysis – cell-based, P. falciparum Indochina, OD700, 2 h, primary screen (AID 1155);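 further: lysis reports solute entry through the parasite surface anion channel PSAC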; conditions: P. falciparum Indochina infected erythrocytes, higher = more signal, called active from +8 up or from −8 down
[15] = changes in parasitized red cell lysis, either direction – P. falciparum Indochina, OD700, 3 h, PSAC antagonist project, primary screen (AID 1156); conditions: P. falciparum-infected erythrocytes, osmotic lysis, higher = more signal, called active from +8 up or from −8 down
[16] = plasmodial surface anion channel blockers, osmotic lysis – cell-based, P. falciparum Indochina, OD700, 18 h, primary screen (AID 1157); conditions: P. falciparum Indochina infected erythrocytes, osmotic lysis OD700, 18 h; higher = more signal, called active from +8 up or from −8 down
[17] = S6 kinase pathway phospho-S6 level changes – cell-based, A549, cytoblot, luminescence, serum-stimulated, primary screen (AID 1158); conditions: 5 h, higher = more signal;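 further: serum-stimulated A549 lung adenocarcinoma cells; signal is phosphorylated S6 detected by cytoblot immunostaining with HRP secondary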
[18] = target: NADPH oxidase 2 (Homo sapiens) (UniProt P04839); experiment: compounds shifting NOX2 Amplex Red fluorescence – cell-based, HEK293-NOX2, PMA-stimulated, NOX inhibitor project, primary screen (AID 1159); conditions: 45 min, higher = more signal, called active from +8 up or from −8 down; further: test concentration not given here
Chain of NADPH oxidase 2 (Homo sapiens) (P04839 whole entry, looked up): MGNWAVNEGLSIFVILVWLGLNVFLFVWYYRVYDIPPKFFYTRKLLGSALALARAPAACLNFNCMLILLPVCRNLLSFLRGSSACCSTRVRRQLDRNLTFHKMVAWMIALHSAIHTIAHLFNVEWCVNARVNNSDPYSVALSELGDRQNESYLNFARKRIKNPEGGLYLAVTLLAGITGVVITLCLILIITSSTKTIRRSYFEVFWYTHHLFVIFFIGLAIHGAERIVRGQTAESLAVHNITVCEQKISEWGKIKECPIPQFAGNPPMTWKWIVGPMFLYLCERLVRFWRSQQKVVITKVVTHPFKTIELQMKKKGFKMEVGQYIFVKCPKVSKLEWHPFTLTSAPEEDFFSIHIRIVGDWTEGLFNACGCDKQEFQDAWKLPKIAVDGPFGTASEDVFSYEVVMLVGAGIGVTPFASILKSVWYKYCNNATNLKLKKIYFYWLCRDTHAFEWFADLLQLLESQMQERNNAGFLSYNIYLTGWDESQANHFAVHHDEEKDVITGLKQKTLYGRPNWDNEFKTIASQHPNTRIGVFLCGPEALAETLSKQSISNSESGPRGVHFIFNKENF

[19] = target: NADPH oxidase 4 (Homo sapiens) (UniProt Q9NPH5); experiment: compounds shifting NOX4 Amplex Red fluorescence – cell-based, HEK293-NOX4, tetracycline-induced, NOX inhibitor project, primary screen (AID 1160); conditions: HEK293-NOX4, Amplex Red H2O2 fluorescence, 45 min; higher = more signal, called active from +8 up or from −8 down
Chain of NADPH oxidase 4 (Homo sapiens) (Q9NPH5 whole entry, looked up): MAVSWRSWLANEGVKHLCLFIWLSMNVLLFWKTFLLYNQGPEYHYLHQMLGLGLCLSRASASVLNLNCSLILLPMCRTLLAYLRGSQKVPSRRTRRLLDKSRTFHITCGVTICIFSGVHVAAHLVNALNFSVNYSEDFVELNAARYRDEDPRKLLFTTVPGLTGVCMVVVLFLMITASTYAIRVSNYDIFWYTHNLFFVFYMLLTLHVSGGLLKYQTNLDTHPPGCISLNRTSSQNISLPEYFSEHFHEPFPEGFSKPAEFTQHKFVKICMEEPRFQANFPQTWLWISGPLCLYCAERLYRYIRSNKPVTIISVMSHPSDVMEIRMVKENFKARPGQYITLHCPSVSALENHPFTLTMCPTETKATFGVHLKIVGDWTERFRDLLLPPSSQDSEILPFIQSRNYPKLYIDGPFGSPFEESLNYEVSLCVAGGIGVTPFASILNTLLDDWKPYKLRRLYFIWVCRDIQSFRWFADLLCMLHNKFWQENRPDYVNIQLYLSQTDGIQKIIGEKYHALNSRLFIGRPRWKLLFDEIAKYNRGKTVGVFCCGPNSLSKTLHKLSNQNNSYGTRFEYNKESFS

[20] = target: NADPH oxidase 5 (Homo sapiens) (UniProt Q96PH1); experiment: compounds shifting NOX5 Amplex Red fluorescence – cell-based, HEK293-NOX5, NOX inhibitor project, primary screen (AID 1161); conditions: HEK293-NOX5, ionomycin, 45 min, higher = more signal
Chain of NADPH oxidase 5 (Homo sapiens) (Q96PH1 whole entry, looked up): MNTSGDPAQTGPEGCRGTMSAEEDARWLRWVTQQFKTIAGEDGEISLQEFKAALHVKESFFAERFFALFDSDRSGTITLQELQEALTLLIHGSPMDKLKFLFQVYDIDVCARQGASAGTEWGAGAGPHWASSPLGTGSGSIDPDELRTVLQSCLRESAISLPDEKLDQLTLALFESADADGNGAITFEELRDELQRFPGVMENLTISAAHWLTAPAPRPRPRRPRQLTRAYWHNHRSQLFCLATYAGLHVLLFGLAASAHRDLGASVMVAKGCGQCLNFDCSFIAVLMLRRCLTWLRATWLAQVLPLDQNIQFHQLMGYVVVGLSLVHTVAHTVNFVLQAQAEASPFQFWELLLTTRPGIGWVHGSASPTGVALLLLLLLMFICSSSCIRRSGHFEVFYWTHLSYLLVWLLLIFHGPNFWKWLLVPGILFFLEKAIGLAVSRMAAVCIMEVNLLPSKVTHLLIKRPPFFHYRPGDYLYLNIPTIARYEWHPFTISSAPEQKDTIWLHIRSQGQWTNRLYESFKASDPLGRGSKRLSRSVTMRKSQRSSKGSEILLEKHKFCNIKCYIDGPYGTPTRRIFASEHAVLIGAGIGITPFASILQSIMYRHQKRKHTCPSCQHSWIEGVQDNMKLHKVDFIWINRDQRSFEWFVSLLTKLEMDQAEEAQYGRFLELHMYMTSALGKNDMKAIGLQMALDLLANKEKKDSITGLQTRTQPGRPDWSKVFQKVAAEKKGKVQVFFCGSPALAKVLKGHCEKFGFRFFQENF

| Structure (SMILES) | composite z-score [1] | z-score [2] | z-score [3] | z-score [4] | z-score [5] | composite z-score [6] | composite z-score [7] | composite z-score (Torsin-1A (Homo sapiens) [8]) | composite z-score (Torsin-1A (Homo sapiens) [9]) | composite z-score [10] | z-score [11] | composite z-score [12] | z-score [13] | z-score [14] | z-score [15] | z-score [16] | z-score [17] | z-score [18] | z-score [19] | z-score [20] |
| --- | --- | --- | --- | --- | --- | --- | --- | --- | --- | --- | --- | --- | --- | --- | --- | --- | --- | --- | --- | --- |
| COc1ccc(C(O)C2C=CC3C(=O)N(C)C(=O)C3N2Nc2ccc([N+](=O)[O-])cc2[N+](=O)[O-])cc1OCc1ccccc1 (stereo not given) | 0.477 | 0.351 (inactive) | 0.967 (inactive) | 0.243 (inactive) | 0.706 (inactive) | 0.171 | 0.566 | 0.255 | 0.387 | -0.105 | -1.07 (inactive) | 0.703 | -0.686 (inactive) | 0.958 (inactive) | 0.0971 (inactive) | 0.975 (inactive) | -1.21 | 0.0939 (inactive) | 0.703 (inactive) | 2.34 |
| CC(C)C(=C=CC[C@@H](O)c1ccccc1OCCO)C[C@@H](O)c1cc(Cl)cc(Cl)c1O | 0.532 | -3.43 (inactive) | 0.519 (inactive) | 3.25 (inactive) | 0.266 (inactive) | 1.05 | 0.0622 | 1.44 | 0.86 | 2.11 | -0.701 (inactive) | 0.0004 | 22.2 (active) | 5.74 (inactive) | -0.0473 (inactive) | 1.56 (inactive) | -0.844 | -1.79 (inactive) | -1.46 (inactive) | -1.8 |
| NC(=O)[C@@]1(CCS(=O)(=O)c2ccccc2)COC(c2ccc(OCCCO)cc2)=N1 | 0.375 | -1.5 (inactive) | 1.59 (inactive) | 0.148 (inactive) | -1.35 (inactive) | 0.447 | -0.0044 | -0.0756 | 0.324 | -0.463 | 1.05 (inactive) | 0.281 | 22.1 (active) | 4.56 (inactive) | 0.815 (inactive) | 0.939 (inactive) | -0.192 | -2.33 (inactive) | -0.383 (inactive) | -0.124 |
| CC1(C)OC[C@@]23C=C(Br)[C@@H](C[C@H]12)[C@@]1(CO1)C3=O | 0.0405 | 0.661 (inactive) | 0.844 (inactive) | 0.494 (inactive) | 0.925 (inactive) | -0.0131 | -0.0331 | 0.667 | 0.483 | 0.474 | -0.68 (inactive) | 0.0557 | -0.396 (inactive) | 0.355 (inactive) | 0.0349 (inactive) | -0.0371 (inactive) | -0.552 | 0.173 (inactive) | 0.63 (inactive) | -0.278 |
| CC(C)C(=C=CC[C@@H](O)c1ccc(OCCO)cc1)CCO | 0.224 | -2.09 (inactive) | -0.635 (inactive) | -0.844 (inactive) | -1.31 (inactive) | -0.292 | -0.0719 | -0.0298 | 0.167 | 1.59 | 1.7 (inactive) | -0.0054 | 2.86 (inactive) | -0.421 (inactive) | -0.143 (inactive) | -1.58 (inactive) | 1.42 | -1.47 (inactive) | -0.462 (inactive) | -0.971 |
